Source: PubChem BioAssay
Bcl-xL primary – inhibitors of human Bcl-xL, primary screen, biochemical, fluorescence polarization, HTS; actives 0.7% (n = 320,000); GST-Bcl-xL / FITC-Bim BH3 peptide fluorescence polarization; AID 2129, 2009; inhibition, % at 10.9 µM;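 active means inhibition above the mean of all tested compounds plus 3 SD, cutoff set per campaign, cut at about 30% in these data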;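 further: 0% = DMSO wells and 100% = unlabeled Bim-BH3 peptide competitor; inhibitors lower millipolarization by displacing the labeled peptide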
Target sequence (Q07817 whole entry, looked up): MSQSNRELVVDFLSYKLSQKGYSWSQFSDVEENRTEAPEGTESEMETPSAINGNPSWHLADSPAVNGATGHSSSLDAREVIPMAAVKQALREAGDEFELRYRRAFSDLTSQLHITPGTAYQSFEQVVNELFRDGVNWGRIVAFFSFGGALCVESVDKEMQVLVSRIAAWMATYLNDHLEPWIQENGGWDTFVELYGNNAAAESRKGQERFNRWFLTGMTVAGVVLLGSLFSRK
Mcl-1 Bim block – inhibitors of Bim peptide binding to Mcl-1, primary screen, biochemical, bead-based flow cytometry, multiplex; Induced myeloid leukemia cell differentiation protein Mcl-1 (Homo sapiens), Q07820; Bim peptide-Mcl-1 binding; inhibition, % at 10 µM; actives 0.1% (n = 190,000); in the data active means inhibition above about 40%;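 further: 0% = no compound tracer wells and 100% = peptide blocker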
MCL1-BIM inh – inhibitors of MCL1 binding to BIM-BH3, primary screen, biochemical, fluorescence polarization; Induced myeloid leukemia cell differentiation protein Mcl-1 (Homo sapiens), Q07820; GST-MCL1 / FITC-Bim-BH3 fluorescence polarization; inhibition, % at 10.9 µM; actives 0.68% (n = 320,000); AID 2057, 2009;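 active means inhibition above the mean inhibition of all tested compounds plus 3 SD, set per campaign, cut at about 40% in these data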;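 further: 0% = DMSO wells and 100% = unlabeled Bim-BH3 peptide control; higher means more loss of mP so more displacement of Bim peptide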
Mcl1 Bid PPI – Mcl-1/Bid binding inhibitors, primary screen, biochemical, TR-FRET, 1536-well. AID 1021, 2008. TR-FRET Mcl-1/Bid-Dy647 peptide binding. inhibition, % at 21.7 µM. Induced myeloid leukemia cell differentiation protein Mcl-1 (Homo sapiens), Q07820. actives 0.97% (n = 220,000);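 active means compounds that cut the binding signal by more than half at the single screening dose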;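 further: His-tagged Mcl-1 with europium anti-His antibody binding Bid BH3 peptide; 0% = Mcl-1 plus peptide wells and 100% = peptide-only wells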
GLD-1 TGE inh – GLD-1/TGE RNA complex disruptors, primary screen, biochemical, fluorescence polarization; Female germline-specific tumor suppressor gld-1 (Caenorhabditis elegans), Q17339; purified GLD-1 + fluorescein TGE RNA; inhibition, % at 5.96 µM; actives 0.44% (n = 320,000);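 active means percent inhibition above a per-plate cutoff, the plate mean of test compounds plus 3 SD, cut at about 30% in these data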;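 further: 0% = DMSO wells with GLD-1 and probe and 100% = wells lacking GLD-1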
Target sequence (Q17339 whole entry, looked up): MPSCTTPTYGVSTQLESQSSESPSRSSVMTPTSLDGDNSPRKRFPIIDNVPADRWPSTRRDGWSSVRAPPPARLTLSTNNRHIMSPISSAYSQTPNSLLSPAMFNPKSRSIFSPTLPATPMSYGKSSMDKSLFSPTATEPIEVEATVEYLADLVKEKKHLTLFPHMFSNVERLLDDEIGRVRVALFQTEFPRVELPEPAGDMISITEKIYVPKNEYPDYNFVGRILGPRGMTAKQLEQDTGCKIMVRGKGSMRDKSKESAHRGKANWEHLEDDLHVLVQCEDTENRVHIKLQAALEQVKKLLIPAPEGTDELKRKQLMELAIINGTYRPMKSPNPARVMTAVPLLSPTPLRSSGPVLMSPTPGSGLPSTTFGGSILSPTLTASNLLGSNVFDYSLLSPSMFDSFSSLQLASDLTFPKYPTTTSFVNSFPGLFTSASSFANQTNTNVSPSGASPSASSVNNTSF
Mcl1 Noxa PPI – Mcl-1/Noxa binding inhibitors, primary screen, biochemical, TR-FRET, 1536-well | AID 1022, 2008 | inhibition, % at 21.7 µM | TR-FRET Mcl-1/Noxa peptide binding, 2 h | actives 1.5% (n = 220,000);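 active means compounds that cut the protein-peptide binding signal by more than 50% relative to plate controls in a single-dose test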;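 further: His-tagged Mcl-1 with rhodamine Noxa BH3 peptide and terbium anti-His antibody; 0% = Mcl-1 plus Noxa peptide wells and 100% = peptide-only wells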
* hit, by the source's call. Sampled rows, rich in hits. Any-hit rate of the full collection: about 2.3%.

For Cc1cc(/C=N/n2c(COc3ccccc3C)nc3ccccc3c2=O)c(O)c([N+](=O)[O-])c1 the results were Bcl-xL primary -1, Mcl-1 Bim block -1, MCL1-BIM inh 8, Mcl1 Bid PPI -2, GLD-1 TGE inh 6 and Mcl1 Noxa PPI 81*.
For Cc1c(-n2c(SCC(=O)O)nnc2-c2ccccc2Br)c(=O)n(-c2ccccc2)n1C the results were Bcl-xL primary -1, MCL1-BIM inh -8, Mcl1 Bid PPI -9, GLD-1 TGE inh 6 and Mcl1 Noxa PPI 4.
CC(/C=C1\SC(=S)N(NC(=O)c2ccc(C)cc2)C1=O)=C\c1ccccc1 was read as Bcl-xL primary -6, Mcl-1 Bim block 0, MCL1-BIM inh -4, Mcl1 Bid PPI -9, GLD-1 TGE inh -2 and Mcl1 Noxa PPI 7.
Screening Cc1nn(C)c(C)c1NC(=O)CSc1nc(Cc2ccccc2)nc2c1cnn2-c1ccccc1 returned Bcl-xL primary 2, MCL1-BIM inh 7 and GLD-1 TGE inh -2.
`CC(NC(=O)c1cccs1)c1ccc(Br)cc1` (centres undefined) gave Bcl-xL primary 3, MCL1-BIM inh 3 and GLD-1 TGE inh -2.
`N/C(=N\N=C/c1ccc(Br)cc1)N/N=C\c1ccc(Br)cc1` gave Bcl-xL primary 0, Mcl-1 Bim block 40*, MCL1-BIM inh 4, Mcl1 Bid PPI -10, GLD-1 TGE inh 0 and Mcl1 Noxa PPI 8.
For CCc1nc(N2CCN(C(=O)c3ccco3)CC2)c(C#N)c2c1COC(C)(C)C2 the results were Bcl-xL primary -2, MCL1-BIM inh -2 and GLD-1 TGE inh -4.
c1cncc(-c2nc(NCc3ccco3)c3ccccc3n2)c1 was read as Bcl-xL primary 2, Mcl-1 Bim block -2, MCL1-BIM inh 1, Mcl1 Bid PPI 53*, GLD-1 TGE inh -3 and Mcl1 Noxa PPI 51*.
O=C(c1ccc(F)cc1)N1CCN(C2CC3CCC2C3)CC1 (centres undefined) was read as Bcl-xL primary 1, Mcl-1 Bim block 5, MCL1-BIM inh 6, Mcl1 Bid PPI -17, GLD-1 TGE inh 7 and Mcl1 Noxa PPI 7.
For C#CCOCCOCCOCCNc1nc(N2CCN(C(=O)[C@H]([C@@H](C)CC)n3cc([C@@H](N)Cc4ccc(O)cc4)nn3)CC2)nc(N2CCN(C(=O)[C@H](Cc3cc4ccccc4[nH]3)n3cc([C@@H](N)C(C)CC)nn3)CC2)n1 (some centres undefined) the results were Bcl-xL primary -2, Mcl-1 Bim block -3, MCL1-BIM inh 0, Mcl1 Bid PPI 21, GLD-1 TGE inh -8 and Mcl1 Noxa PPI 25.
FC(F)(F)c1cnc(Nc2ccc(N3CCOCC3)cc2)c(Cl)c1 was read as Bcl-xL primary 12, Mcl-1 Bim block 3, MCL1-BIM inh 4, Mcl1 Bid PPI -24, GLD-1 TGE inh 0 and Mcl1 Noxa PPI 61*.
`CCOC(=O)C1=C(C)OC(N)=C(C#N)C1c1ccccc1` (centres undefined) gave Bcl-xL primary 8, Mcl-1 Bim block 1, MCL1-BIM inh 6, Mcl1 Bid PPI -30, GLD-1 TGE inh 0 and Mcl1 Noxa PPI 0.
`CCCCC/C=C\C/C=C\C/C=C\CCCCC(=O)O` gave Bcl-xL primary 3, MCL1-BIM inh 16 and GLD-1 TGE inh 5.
For COc1cc(C(=O)Nc2ccc(N(C)C)cc2)c([N+](=O)[O-])cc1OC the results were Bcl-xL primary 0, Mcl-1 Bim block 1, MCL1-BIM inh -4, Mcl1 Bid PPI -27, GLD-1 TGE inh 7 and Mcl1 Noxa PPI 69*.
For O=C(O)CSc1nc2c(c(C(F)(F)F)n1)CCCC2 the results were Bcl-xL primary 4, Mcl-1 Bim block 0, MCL1-BIM inh 7, Mcl1 Bid PPI -8, GLD-1 TGE inh -4 and Mcl1 Noxa PPI 4.
Screening O=C1NN(c2cccc(Br)c2)C(=O)/C1=C/c1ccc(-c2cc([N+](=O)[O-])ccc2O)o1 returned Bcl-xL primary 10, MCL1-BIM inh 21, Mcl1 Bid PPI 98*, GLD-1 TGE inh 4 and Mcl1 Noxa PPI 101*.
Screening S=c1nc(-c2cccc(Cl)c2)[nH][nH]1 returned Bcl-xL primary 7, Mcl-1 Bim block -5, MCL1-BIM inh 9, Mcl1 Bid PPI -28, GLD-1 TGE inh 2 and Mcl1 Noxa PPI 35.
For O=C(O)C1=C[C@H](C2CC2)C[C@H](OCCCCO)O1 the results were Bcl-xL primary 6, Mcl-1 Bim block 44*, MCL1-BIM inh 7, Mcl1 Bid PPI -13, GLD-1 TGE inh 0 and Mcl1 Noxa PPI -21.
CCCCCCn1nc(C(=O)Nc2nc3c(s2)CCCC3)c2ccccc2c1=O was read as Bcl-xL primary -2, Mcl-1 Bim block 45*, MCL1-BIM inh 0, Mcl1 Bid PPI 10, GLD-1 TGE inh 5 and Mcl1 Noxa PPI 25.
`O=c1[nH]c(/C=C/c2ccccc2[N+](=O)[O-])nc2ccccc12` gave Bcl-xL primary -1, Mcl-1 Bim block -10, MCL1-BIM inh 0, Mcl1 Bid PPI 54*, GLD-1 TGE inh 5 and Mcl1 Noxa PPI 4.
`Cc1ccc(/C=C/C(=O)Nc2cccc(S(=O)(=O)N3CCOCC3)c2)o1` gave Bcl-xL primary 3, Mcl-1 Bim block -5, MCL1-BIM inh -19, Mcl1 Bid PPI -1, GLD-1 TGE inh 1 and Mcl1 Noxa PPI 53*.
Screening O=S(=O)(Nc1ccc(-c2cnco2)cc1)c1ccccc1 returned Bcl-xL primary 31*, MCL1-BIM inh 22, Mcl1 Bid PPI -4, GLD-1 TGE inh 10 and Mcl1 Noxa PPI 2.
C=CCn1c(=O)/c(=C2/SC(C)=C(C)N2CC)s/c1=C1/C(=O)N(CC)C(=S)N1c1ccccc1 was read as Bcl-xL primary -2, Mcl-1 Bim block -4, MCL1-BIM inh -5, Mcl1 Bid PPI 59*, GLD-1 TGE inh 0 and Mcl1 Noxa PPI 29.
Cc1ccc2nc3sc(C(=O)Nc4c(C)[nH]c(=O)[nH]c4=O)c(N)c3cc2c1 was read as Bcl-xL primary 10, Mcl-1 Bim block -1, MCL1-BIM inh 9, Mcl1 Bid PPI -37, GLD-1 TGE inh -9 and Mcl1 Noxa PPI 56*.
Screening COc1ccccc1OCCCC(=O)Nc1ccc(N2CCOCC2)cc1 returned Bcl-xL primary 4, Mcl-1 Bim block 1, MCL1-BIM inh 8, Mcl1 Bid PPI -45, GLD-1 TGE inh 6 and Mcl1 Noxa PPI 11.
`Cc1cc(C)c(Nc2cc(S(=O)(=O)O)c(N)c3c2C(=O)c2ccccc2C3=O)c(C)c1` gave Bcl-xL primary 31*, Mcl-1 Bim block -2, MCL1-BIM inh 52*, Mcl1 Bid PPI 94*, GLD-1 TGE inh 11 and Mcl1 Noxa PPI 107*.
For C/C(O)=C/c1nc2ccccc2[nH]c1=O the results were Bcl-xL primary 3, Mcl-1 Bim block 0, MCL1-BIM inh 2, Mcl1 Bid PPI -25, GLD-1 TGE inh -9 and Mcl1 Noxa PPI 4.
CC(=O)c1c(-c2ccccc2)c2cc([N+](=O)[O-])ccc2[nH]c1=O was read as Bcl-xL primary -2, MCL1-BIM inh -9 and GLD-1 TGE inh -5.
